Source: PubChem BioAssay (National Center for Advancing Translational Sciences (NCATS))
Shown is part of a subset that was picked to be rich in hits.
GALK inh: inhibits human galactokinase; recombinant GALK, Kinase-Glo ATP luminescence, 1 h; P51570; AID 1347072; Potency, µM (highest dose often 57.5 µM), for inactives: at the top dose activity, negative = inhibition, most hits filed as inhibitors; 44,000 tested, under 10 active;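 note: plate controls were full GALK reaction for no effect and reaction lacking GALK for full effect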
Target sequence (P51570 whole entry, looked up): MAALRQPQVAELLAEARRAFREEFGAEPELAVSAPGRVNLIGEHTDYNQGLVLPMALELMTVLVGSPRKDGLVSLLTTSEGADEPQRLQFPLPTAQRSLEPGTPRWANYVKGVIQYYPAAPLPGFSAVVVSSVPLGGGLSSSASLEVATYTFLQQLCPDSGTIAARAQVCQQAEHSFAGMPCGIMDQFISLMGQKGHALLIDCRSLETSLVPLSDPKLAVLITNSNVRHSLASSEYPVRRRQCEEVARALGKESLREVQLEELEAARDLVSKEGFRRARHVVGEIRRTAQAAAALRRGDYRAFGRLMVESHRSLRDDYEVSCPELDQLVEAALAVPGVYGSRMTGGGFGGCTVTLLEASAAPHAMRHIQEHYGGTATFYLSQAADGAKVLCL
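Compounds were pinned into ATP buffer, then GALK-galactose mix was added (final 5 nM enzyme, 35 uM ATP, 100 uM galactose, pH 8.0). After 1 h at room temperature, Kinase-Glo Plus was added and luminescence read.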
B2AR arrestin ag: beta-arrestin recruitment by human beta2-adrenergic receptor ligands. HTLA Tango cells, beta-arrestin recruitment, luciferase luminescence, 18 h. Potency, µM (series often up to 46.1 µM), hits mostly activators. 44,000 tested, under 10 active;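 note: potency is the fitted concentration of half-maximal effect; 0% = DMSO and full agonism = EC100 isoproterenol or metaproterenol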
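Receptor–beta-arrestin recruitment read by tTA-responsive luciferase: compound titrations (up to 46 µM) incubated 18 h with Tango cells, then luminescent substrate 15 min at room temperature. Concentration-response fits classified by r2, efficacy and activity.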
GALC G270D act: enhancers of human galactocerebrosidase G270D mutant activity in cells. 145M-Twi-hGALC-G270D cells (Twitcher mouse brain line with human GALC G270D), HMU-beta-Gal fluorescence, 48 h. Potency, µM (highest dose often 57.5 µM), usual class: activators. 45,000 compounds, 0.1% hits. AID 1159614; note: potency is the fitted concentration of half-maximal effect; 0% is about no effect; nearly all actives have a fitted effect of over 65% in size
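Fluorogenic HMU-b-Gal hydrolysis (0.1 mM final, pH 5.2 citrate-phosphate with 1 mg/mL sodium taurocholate; carbonate stop buffer) measures mutant GALC activity after compound treatment of live 145M-Twi Twitcher brain cells stably carrying human GALC-G270D, with wild-type GALC line alongside; activation sought.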
FH mod: Identification of activators of human fumarate hydratase by quantitative high-throughput screening | 54,000 compounds, 0.22% hits | Potency, µM (series often up to 79.9 µM), inactives show at the top dose activity change, negative = inhibition, hits mostly inhibitors | FH coupled MDH/diaphorase resazurin fluorescence, 15 min; note: potency is the fitted concentration of half-maximal effect; % is set by controls: 0 for no effect and ±100 for the full control effect; the screen sought activators but most active calls are inhibition curves; nearly all actives have a fitted effect of over 45% in size
NTMT1 inh: NTMT1 methyltransferase inhibition | 59,000 compounds, 2.5% hits | Q9BV86 | Potency, µM (highest dose often 114 µM), for inactives: at the top dose activity change, negative = inhibition, actives largely listed as inhibitors | NTMT1 MTase-Glo SAH luminescence, purified enzyme;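 note: potency is the fitted concentration of half-maximal effect; plate controls were DMSO vehicle for no effect and no enzyme for full effect; nearly all actives have a fitted effect of over 65% in size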
PTAP-TSG101 blk: TSG101-PTAP interaction inhibition, HIV-1 budding; Potency, µM (series often up to 115 µM), usual class: inhibitors; Fluorescence polarization, FITC-PTAP peptide/Tsg101, 20 min; Q99816; AID 1347069; 44,000 tested, under 10 active; note: potency is the fitted concentration of half-maximal effect; 0% is about no effect
Target sequence (Q99816 whole entry, looked up): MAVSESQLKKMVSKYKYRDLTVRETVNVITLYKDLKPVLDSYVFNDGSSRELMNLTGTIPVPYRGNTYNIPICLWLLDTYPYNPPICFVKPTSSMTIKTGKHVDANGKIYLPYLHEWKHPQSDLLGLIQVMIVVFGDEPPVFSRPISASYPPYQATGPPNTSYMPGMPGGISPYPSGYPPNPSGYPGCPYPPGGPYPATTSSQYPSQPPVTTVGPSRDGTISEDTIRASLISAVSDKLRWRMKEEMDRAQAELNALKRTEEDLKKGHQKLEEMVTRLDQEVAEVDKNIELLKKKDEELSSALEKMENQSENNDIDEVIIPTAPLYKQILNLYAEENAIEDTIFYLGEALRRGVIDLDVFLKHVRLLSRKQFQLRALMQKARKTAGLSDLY
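FITC-labeled PTAP peptide (50 nM final) binding to Tsg101 binding domain (10 uM final) read by fluorescence polarization after 20 min at r.t. in HEPES pH 7.5 buffer. Actives by CRC class, <25 µM.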
Sfp qHTS opt: inhibits purified B. subtilis Sfp PPTase | shares compounds with NTMT1 inh | purified Sfp PPTase enzyme activity, qHTS | Potency, µM (highest dose often 114 µM), for inactives: at the top dose activity change, negative = inhibition, usual class: inhibitors | 230 compounds, 78% hits
HM489 growth: B. subtilis HM489 growth inhibition. Potency, µM (titrated, usually from 114 µM), for the others: top-dose activity change, negative = inhibition, usual class: inhibitors. shares compounds with NTMT1 inh. 220 compounds, 50% hits. B. subtilis HM489 (acpS-) growth, BacTiter-Glo, 5 h
Sfp gel opt: Sfp PPTase inhibition, gel-based detection; shares compounds with NTMT1 inh; purified Sfp PPTase, gel-based product detection; Potency, µM (highest dose often 250 µM), without a hit: top-dose activity change, negative = inhibition, hits mostly inhibitors; 220 compounds, 54% hits
Sfp gel: confirmation of Bacillus subtilis Sfp PPTase inhibitors; shares compounds with NTMT1 inh; purified Sfp PPTase, gel-based product detection; Potency, µM (top dose mostly 250 µM), for the others: top-dose activity change, negative = inhibition, actives largely listed as inhibitors; 45 compounds, 90% hits; AID 602362
Sfp inh SAR2: inhibitors of Bacillus subtilis Sfp PPTase, SAR round 2. shares compounds with NTMT1 inh. purified Sfp enzyme, PPTase activity, qHTS. Potency, µM (highest dose often 57.1 µM), for inactives: at the highest dose activity change, negative = inhibition, usual class: inhibitors. 230 compounds, 87% hits
hGST ctr: inhibits hGST A1-1 in Sfp inhibitor counter-screen; 55 tested, under 10 active; shares compounds with NTMT1 inh; hGST A1-1 enzyme activity counter-screen, qHTS; Potency, µM (top dose mostly 114 µM), for the others: top-dose activity change, negative = inhibition, actives largely listed as inhibitors
HSD17B4 counter: inhibits human HSD17B4, off-target for HPGD inhibitors; Potency, µM (highest dose often 57.1 µM), for inactives: at the top dose activity change, negative = inhibition, hits mostly inhibitors; 230 compounds, 10% hits; shares compounds with NTMT1 inh; purified HSD17B4, estradiol/NAD+, NADH fluorescence; AID 743187
ALDH1A1 counter: inhibits human ALDH1A1, off-target for HPGD inhibitors. Potency, µM (series often up to 57.1 µM), for inactives: at the highest dose activity change, negative = inhibition, usual class: inhibitors. shares compounds with NTMT1 inh. recombinant ALDH1A1, NADH fluorescence, propionaldehyde/NAD+. 230 compounds, 93% hits
* hit, by the source's call; i = inactive; ? = inconclusive; / = no result shown; [ ] = dose if it differs, or a comment. Calls come from the whole dose curve; as a rule, active = well fitted curve in the direction sought with a large enough effect; inconclusive = small, poorly fitted or top-dose-only effect, or another doubt; inactive = no such curve, though single readings can be large; an effect the other way counts as inactive or inconclusive.

SMILES	GALK inh	B2AR arrestin ag	GALC G270D act	FH mod	NTMT1 inh	PTAP-TSG101 blk	Sfp qHTS opt	HM489 growth	Sfp gel opt	Sfp inh SAR2	HSD17B4 counter	ALDH1A1 counter	others
COc1ccc(N2CCN(C(=S)Nc3cc(C)ccn3)CC2)cc1	/	/	/	/	50.1µM*	/	11.8µM*	33.2µM*	-33.2%	10.2µM*	-5.9%	6.81µM*
Cc1ccnc(N=C(N)N2CCN(c3cccc(C(F)(F)F)c3)CC2)c1	/	/	/	/	/	/	?	?	0.6%	36.3µM*	/	/	Sfp gel=0.6%;hGST ctr=?
COc1cc2nc(N3CCC(N4CCCCC4)CC3)nc(NC3CCCCCC3)c2cc1OC	/	/	/	-3.4%	?	/	/	/	/	/	/	/
Cc1cc(C)nc(NC(=S)N2CCN(c3ccc([N+](=O)[O-])cc3Cl)CC2)c1	/	/	/	/	28.2µM*	/	1.48µM*	-16.6%	2µM*	0.81µM*	19.2µM*	0.681µM*	Sfp gel=1.51µM*;hGST ctr=0.4%
Cc1ccsc1CNc1ncnc2ccc(-c3c(C)noc3C)cc12	/	/	/	/	-1.5%	/	/	/	/	/	/	/
Cc1cc(C)nc(NC(=S)N2CCN(c3ccc(Cl)c(Cl)c3Cl)CC2)c1	/	/	/	/	?	/	2.35µM*	7.44µM*	?	0.73µM*	-22.7%	19.2µM*
COC(=O)C1=COC(O[C@@H]2O[C@H](CO)[C@@H](O)[C@H](O)[C@H]2O)/C(=C\COC(=O)/C=C/c2ccccc2)C1CC(=O)OCCc1ccc(O)cc1 (stereo partly specified)	/	/	/	-4.3%[20.6 µM]	6.6%[12.6 µM]	/	/	/	/	/	/	/
Cc1cc(C)nc(NC(=S)N2CCN(Cc3c(F)cccc3Cl)CC2)c1	/	/	/	/	-19.2%[57.5 µM]	/	8.35µM*	-22.8%	-42.4%	?	-12.0%	10.8µM*
COc1ccc(NC(=S)N2CCN(c3cccc(C(F)(F)F)c3)CC2)nc1	/	/	/	/	?	/	?	6.8%	-63.7%	?	-14.6%	3.41µM*
CCCNC(=O)Nc1ccc(Oc2ncnc3cc(OC)c(OC)cc23)cc1Cl	/	/	/	1.2%	17.1%[57.5 µM]	/	/	/	/	/	/	/
Cc1noc(C)c1-c1ccc2ncnc(NCc3ccccc3C(F)(F)F)c2c1	/	/	/	/	8.2%	/	/	/	/	/	/	/
FC(F)(F)c1ccc(N2CCN(C(=S)Nc3ccccn3)CC2)cc1	/	/	/	/	?	/	2.35µM*	21µM*	5.01µM*	0.58µM*	-11.2%	2.41µM*
COc1ccnc(NC(=S)N2CCN(c3ccc(Cl)cc3Cl)CC2)c1	/	/	/	/	?	/	2.96µM*	13.2µM*	7.94µM*	0.46µM*	-5.8%	4.29µM*	Sfp gel=3.38µM*;hGST ctr=4.4%
CC(Cc1ccccc1)C(=O)Nc1ccc(Cl)cc1C(=O)O (stereo unspecified)	/	/	/	/	18.0%	/	/	/	/	-20.2%	24.1µM*	24.1µM*	hGST ctr=?
C[C@@H]1N=C(N)NC(N(C)C)=N1	/	/	/	0.1%	1.0%	/	/	/	/	/	/	/
COc1ccc(-c2csc(N3CCC(C(N)=O)CC3)n2)cc1OC	/	/	/	/	-3.7%	/	/	/	/	/	/	/
CC1(C)CC[C@]23CO[C@@]4(CCC5[C@@]6(C)CC[C@H](O[C@@H]7OC[C@H](O[C@@H]8O[C@H](CO)[C@@H](O)[C@H](O)[C@H]8O)[C@H](O)[C@H]7O[C@@H]7O[C@H](CO)[C@@H](O[C@@H]8O[C@H](CO)[C@@H](O)[C@H](O)[C@H]8O)[C@H](O)[C@H]7O)[C@@](C)(CO)C6CC[C@@]5(C)[C@]4(C)C[C@H]2OC2OCC(O)C(O)C2O)C3C1 (stereo partly specified)	/	/	/	8.1%[13.5 µM]	4.7%[6.45 µM]	/	/	/	/	/	/	/
COc1cccc(NC(=S)N2CCN(c3cccc(C(F)(F)F)n3)CC2)n1	/	/	/	/	?	/	?	?	4.5%	?	-4.8%	4.82µM*
COc1ccnc(NC(=S)N2CCN(c3cccc(Cl)c3Cl)CC2)c1	/	/	/	/	?	/	5.91µM*	5.91µM*	7.94µM*	1.02µM*	0.2%	3.83µM*	Sfp gel=?;hGST ctr=-0.5%
S=C(Nc1cc(Cl)ccn1)N1CCN(c2cccc(Cl)c2Cl)CC1	/	/	/	/	?	/	4.08µM*	/	/	15.6µM*	-13.2%	6.81µM*	hGST ctr=-5.7%
CN[C@@H]1[C@@H](O)[C@@H](O[C@@H]2[C@@H](O)[C@H](O[C@H]3O[C@@H]([C@@H](C)NC)CC[C@H]3N)[C@@H](N)C[C@H]2N)OC[C@]1(C)O	/	/	/	6.0%	-0.5%[57.5 µM]	/	/	/	/	/	/	/
Cc1cc(C)nc(NC(=S)N2CCN(c3cncs3)CC2)c1	/	/	/	/	?	/	7.44µM*	25.4%	15.8µM*	4.57µM*	-18.4%	24.1µM*
Cc1cc(C)nc(NC(=S)N2CCN(c3ccc4ncccc4c3[N+](=O)[O-])CC2)c1	/	/	/	/	?	/	5.91µM*	-21.0%	-58.8%	2.89µM*	-16.2%	19.2µM*
Cc1ccc(NC(=O)CSc2ncc(S(=O)(=O)c3ccc(C(C)C)cc3)c(=O)[nH]2)cc1C	?	i	i	?	-26.8%	i	/	/	/	/	/	/
CCN(c1cc(-c2ccc(CN3CCOCC3)cc2)cc(C(=O)NCc2c(C)cc(C)[nH]c2=O)c1C)C1CCOCC1	/	/	/	2.2%	3.0%	/	/	/	/	/	/	/
C[C@H](Oc1cc(-c2cnn(C3CCNCC3)c2)cnc1N)c1c(Cl)ccc(F)c1Cl	/	/	/	-3.1%	?	/	/	/	/	/	/	/
